# From PubChem BioAssay (EPA / NIEHS)
# Records with an inconclusive call do not appear. More than one record can exist for a structure, and the calls need not agree. The source made the active and inactive calls. Rule for the calls, unless noted: active = hit-call score of the fitted dose curve at least 0.9, where 1 is the maximum; inactive = score below 0.9.
# Experiments:
# [1] = CCTE_Shafer_MEA_dev_burst_rate: CCTE's Neural Network Formation Assay for Burst Rate, Shafer Lab (AID 2284042)
# Outline: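 Exposure ran continuously over 12 days of network development in rat cortical cultures, with compound refreshed during full media changes on DIV 5 and 9. Single-electrode bursts per recording time, well-mean over active electrodes, trapezoidal AUC across days 5–12, fitted downward relative to DMSO.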
# [2] = CCTE_Shafer_MEA_dev_per_burst_interspike_interval: CCTE's Neural Network Formation Assay for Burst Interspike Interval, Shafer Lab (AID 2284044)
# Outline: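 Readout is the average time between spikes inside single-electrode bursts, taken as a well mean across bursting electrodes. Cortical neurons from rat developed networks on MEA plates under continuous 12-day exposure; recordings on days 5, 7, 9 and 12 were integrated by trapezoidal AUC.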
# [3] = CCTE_Shafer_MEA_dev_burst_duration_mean: CCTE's Neural Network Formation Assay for Mean Burst Duration, Shafer Lab (AID 2284045);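 for AC50: curve fitted for loss meaning shorter burst duration than DMSO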
# Outline: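 Read-out: average first-to-last-spike interval within single-electrode bursts, averaged over bursting electrodes per well, then summarised as area under the curve across days 5, 7, 9 and 12. Developing rat cortical networks were exposed from day 0.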
# [4] = CCTE_Shafer_MEA_dev_interburst_interval_mean: CCTE's Neural Network Formation Assay for Mean Interburst Interval, Shafer Lab (AID 2284046);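 note: well-mean interburst interval of bursting electrodes as AUC over four recording days; curve fitted for decrease in interburst interval relative to DMSO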
# Outline: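 Primary rat cortical neurons on PEI-coated 48-well MEA plates (laminin added with cells at plating) (16 electrodes/well), exposed from plating day 0 with renewal at DIV 5 and 9. Mean inter-burst interval averaged over bursting electrodes, AUC across days 5, 7, 9, 12; DMSO baseline.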
# [5] = CCTE_Shafer_MEA_dev_inter_network_spike_interval_mean: CCTE's Neural Network Formation Assay for Mean Inter-network Spike Interval, Shafer Lab (AID 2284047)
# Outline: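 Mean time between consecutive network-spike peaks, recorded extracellularly (adaptive spike detection) on DIV 5, 7, 9 and 12, summarized as trapezoidal AUC. Rat cortical cultures on MEAs dosed continuously days 0–12, re-dosed at feeds; loss-of-signal fit relative to DMSO.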
# [6] = CCTE_Shafer_MEA_dev_network_spike_number: CCTE's Neural Network Formation Assay for Number of Network Spikes, Shafer Lab (AID 2284048);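 for AC50: fit as a loss of signal meaning fewer network spikes than DMSO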
# Outline: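 Developing networks of primary rat cortical neurons are treated over 12 days starting at plating, with media and compound fully replaced on DIV 5 and 9. Network spike counts from four recording days are integrated as trapezoidal AUC.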
# [7] = CCTE_Shafer_MEA_dev_network_spike_peak: CCTE's Neural Network Formation Assay for Mean Number of Electrodes in Network Spike, Shafer Lab (AID 2284049);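 for AC50: fitted for loss of signal meaning fewer electrodes in network spikes than DMSO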
# Outline: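 Rat cortical primary culture, 1.5 x 10^5 cells/well, 48-well MEA (16 electrodes/well). Dosing day 0 through DIV 12, full media/compound exchange DIV 5, 9. AxIS adaptive spike detection; AUC over days 5/7/9/12; loss-of-signal vs DMSO.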
# [8] = CCTE_Shafer_MEA_dev_active_electrodes_number: CCTE's Neural Network Formation Assay for Number of Active Electrodes, Shafer Lab (AID 2284040; active = hit-call score of the fitted dose curve at least 0.9, where 1 is the maximum;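 for AC50: potency for loss of active electrodes versus DMSO so lower counts are hits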)
# Outline: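 Primary rat cortical neurons on 16-electrode MEA wells, exposed from day 0 through day 12 with compound renewed at DIV 5 and 9 feeds. Active electrodes (mean firing ≥5 spikes/min) counted at DIV 5, 7, 9, 12; trapezoidal AUC across days, loss-of-signal versus DMSO.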
# [9] = CCTE_Deisenroth_AIME_384WELL_CTox_Inactive: Cytotoxicity Assessment (CTOX) in CCTE's 384-well Estrogen Receptor Transactivation Assay without AIME metabolic competence (metabolism negative), Deisenroth Lab (AID 2284039; active = hit-call score of the fitted dose curve at least 0.9, where 1 is the maximum;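 note: cell viability via live-cell protease substrate cleaved to fluorescent probe; cells exposed 24 h to medium preincubated 2 h with alginate-water beads without S9; loss of fluorescence signal means loss of viability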)
# Outline: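 Fluorescent protease-substrate viability readout after 24 h exposure of VM7Luc4E2 cells to conditioned medium. Chemicals (0.002–200 uM) first sat 2 h over alginate-water beads, no S9. Data fitted bidirectionally, loss of signal meaning viability loss.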
# [10] = target: Estrogen receptor (Homo sapiens) (UniProt P03372); test: CCTE_Deisenroth_AIME_384WELL_LUC_Shift: CCTE's 384-well Estrogen Receptor Transactivation Assay with AIME metabolic competence data shift (ERTA luciferase; difference in metabolism positive and negative), Deisenroth Lab (AID 2284041);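 note: shift is response with S9 minus without S9 so positive means metabolism raised ER signal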
# Chain of Estrogen receptor (Homo sapiens) (P03372 whole entry, looked up): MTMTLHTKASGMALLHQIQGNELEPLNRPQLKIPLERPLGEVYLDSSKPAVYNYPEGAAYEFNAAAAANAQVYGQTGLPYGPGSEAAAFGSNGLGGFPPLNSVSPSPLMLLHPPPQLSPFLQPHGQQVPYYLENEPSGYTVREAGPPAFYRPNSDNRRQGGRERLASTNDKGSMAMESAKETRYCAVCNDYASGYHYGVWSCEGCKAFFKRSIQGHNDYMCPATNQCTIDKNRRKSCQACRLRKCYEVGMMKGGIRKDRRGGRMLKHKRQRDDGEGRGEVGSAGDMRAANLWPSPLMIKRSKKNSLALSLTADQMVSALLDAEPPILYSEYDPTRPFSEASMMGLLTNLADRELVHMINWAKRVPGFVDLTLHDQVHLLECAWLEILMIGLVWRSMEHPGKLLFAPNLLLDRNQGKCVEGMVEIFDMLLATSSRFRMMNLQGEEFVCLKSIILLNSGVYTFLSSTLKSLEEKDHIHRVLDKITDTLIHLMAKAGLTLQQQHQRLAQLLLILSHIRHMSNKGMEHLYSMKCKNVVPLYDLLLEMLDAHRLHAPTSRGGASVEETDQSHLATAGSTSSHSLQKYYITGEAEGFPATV
# Outline: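 Test chemicals (0.002–200 uM, 10-point) were pre-incubated 2 h with alginate microspheres containing phenobarbital/beta-naphthoflavone-induced male Sprague Dawley rat liver S9 or water, then medium was transferred to VM7Luc4E2 cells for 24 h luciferase readout; shift = S9-positive minus S9-negative normalized response.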
smiles,measurement,setting,value
OC(O)C(F)(F)C(F)(F)F,outcome,[1],inactive
same,outcome,[2],inactive
same,outcome,[3],inactive
same,outcome,[4],inactive
same,outcome,[5],inactive
same,outcome,[6],inactive
same,outcome,[7],inactive
OCC(F)(F)C(F)(F)C(F)(F)C(F)(F)C(F)(F)C(F)(F)C(F)(F)C(F)(F)CO,AC50,[8],15 µM (active)
same,outcome,[1],inactive
same,outcome,[2],inactive
same,outcome,[3],inactive
same,outcome,[4],inactive
same,outcome,[5],inactive
same,outcome,[6],inactive
same,AC50,[7],22.5 µM (active)
CC(C)OC=O,outcome,[9],inactive
same,outcome,[10],inactive
OCC(O)CC(F)(F)C(F)(F)C(F)(F)C(F)(F)F (stereo not drawn),outcome,[8],inactive
same,outcome,[1],inactive
same,outcome,[2],inactive
same,outcome,[3],inactive
same,outcome,[4],inactive
same,outcome,[5],inactive
same,outcome,[6],inactive
same,outcome,[7],inactive
O=C(O)C(F)(F)C(F)(F)C(F)(F)OC(F)(F)F,outcome,[1],inactive
same,outcome,[2],inactive
same,outcome,[3],inactive
same,outcome,[4],inactive
same,outcome,[5],inactive
same,outcome,[6],inactive
same,outcome,[7],inactive
O=C1C=CC(=O)N1c1ccccc1,outcome,[9],inactive
same,outcome,[10],inactive
CCCCOC(=O)C(C)O (stereo not drawn),outcome,[9],inactive
same,outcome,[10],inactive
CO[Si](C)(CCC(F)(F)C(F)(F)C(F)(F)C(F)(F)C(F)(F)C(F)(F)F)OC,outcome,[1],inactive
same,outcome,[2],inactive
same,outcome,[3],inactive
same,outcome,[4],inactive
same,outcome,[5],inactive
same,outcome,[6],inactive
same,outcome,[7],inactive
NC(=O)C(F)(F)C(F)(F)C(F)(F)F,outcome,[1],inactive
same,outcome,[2],inactive
same,outcome,[3],inactive
same,outcome,[4],inactive
same,outcome,[5],inactive
same,outcome,[6],inactive
same,outcome,[7],inactive
CCCCCCCC/C=C\CCCCCCCC(=O)OCC(O)CO (stereo not drawn),outcome,[9],inactive
same,outcome,[10],inactive
C=CC(=O)OCC(F)(F)C(F)(F)C(F)(F)COC(=O)C=C,AC50,[8],4.25 µM (active)
same,outcome,[1],inactive
same,outcome,[2],inactive
same,AC50,[3],3.86 µM (active)
same,AC50,[4],8.65 µM (active)
same,outcome,[5],inactive
same,AC50,[6],1.18 µM (active)
same,AC50,[7],4.61 µM (active)
CC(C)(C)c1cc(Cc2cc(C(C)(C)C)c(O)c(C(C)(C)C)c2)cc(C(C)(C)C)c1O,outcome,[10],inactive
Cc1ccc(O)c(-n2nc3ccccc3n2)c1,outcome,[10],inactive
OCC(F)(F)C(F)(F)C(F)(F)C(F)(F)C(F)(F)C(F)(F)CO,AC50,[8],0.65 µM (active)
same,outcome,[1],inactive
same,outcome,[2],inactive
same,outcome,[3],inactive
same,outcome,[4],inactive
same,outcome,[5],inactive
same,outcome,[6],inactive
same,outcome,[7],inactive
CCCCCCCC/C=C\CCCCCCCC(=O)N(C)CC(=O)O,outcome,[9],inactive
same,outcome,[10],inactive
NC(=O)C(F)(F)C(F)(F)C(F)(F)C(F)F,outcome,[1],inactive
same,outcome,[2],inactive
same,outcome,[3],inactive
same,outcome,[4],inactive
same,outcome,[5],inactive
same,outcome,[6],inactive
same,outcome,[7],inactive
OCCCCC(F)(F)C(F)(F)C(F)(F)C(F)(F)F,outcome,[8],inactive
same,outcome,[1],inactive
same,outcome,[2],inactive
same,outcome,[3],inactive
same,outcome,[4],inactive
same,outcome,[5],inactive
same,outcome,[6],inactive
same,outcome,[7],inactive
CCN=C1C=CC(=C(c2ccc(N(CC)CC)cc2)c2ccc(N(CC)CC)cc2)c2ccccc21,AC50,[9],57.3 µM (active)
same,outcome,[10],inactive
CNS(=O)(=O)C(F)(F)C(F)(F)C(F)(F)C(F)(F)C(F)(F)C(F)(F)C(F)(F)C(F)(F)F,outcome,[8],inactive
same,outcome,[1],inactive
same,outcome,[2],inactive
same,outcome,[3],inactive
same,outcome,[4],inactive
same,outcome,[5],inactive
same,outcome,[6],inactive
same,outcome,[7],inactive
NC(=O)C(F)(F)C(F)(F)C(F)(F)C(F)(F)C(N)=O,outcome,[8],inactive
same,outcome,[1],inactive
same,outcome,[2],inactive
same,outcome,[3],inactive
same,outcome,[4],inactive
same,outcome,[5],inactive
same,outcome,[6],inactive
same,outcome,[7],inactive
N#Cc1ccccc1O,outcome,[9],inactive
same,outcome,[10],inactive
CCN(CCO)S(=O)(=O)C(F)(F)C(F)(F)C(F)(F)C(F)(F)C(F)(F)C(F)(F)C(F)(F)C(F)(F)F,outcome,[8],inactive
same,outcome,[1],inactive
same,outcome,[2],inactive
same,outcome,[3],inactive
same,outcome,[4],inactive
same,outcome,[5],inactive
same,outcome,[6],inactive
same,outcome,[7],inactive
NC(O)(C(F)(F)F)C(F)(F)F,outcome,[8],inactive
same,outcome,[1],inactive
same,outcome,[2],inactive
same,outcome,[3],inactive
same,outcome,[4],inactive
same,outcome,[5],inactive
same,outcome,[6],inactive
same,AC50,[7],0.00434 µM (active)
same,outcome,[7],inactive
C=CC(=O)OCCC(F)(F)C(F)(F)C(F)(F)C(F)(F)F,outcome,[8],inactive
same,outcome,[1],inactive
same,outcome,[2],inactive
same,outcome,[3],inactive
same,outcome,[4],inactive
same,outcome,[5],inactive
same,outcome,[6],inactive
same,AC50,[7],23.5 µM (active)
O=S(=O)(O)CCC(F)(F)C(F)(F)C(F)(F)C(F)(F)F,outcome,[8],inactive
same,outcome,[1],inactive
same,outcome,[2],inactive
same,outcome,[3],inactive
same,outcome,[4],inactive
same,outcome,[5],inactive
same,outcome,[6],inactive
same,outcome,[7],inactive
CCOC(OCC)OCC,outcome,[10],inactive
FC(F)(F)C(F)(F)C(F)(F)C(F)(F)C(F)(F)C(F)(F)C(F)(F)CCI,outcome,[8],inactive
same,outcome,[1],inactive
same,outcome,[2],inactive
same,outcome,[3],inactive
same,outcome,[4],inactive
same,outcome,[5],inactive
same,outcome,[6],inactive
same,outcome,[7],inactive
OCC1CCCO1 (stereo not drawn),outcome,[10],inactive
O=C(c1ccccc1)c1ccc(O)cc1O,outcome,[10],inactive
OCC(F)(F)C(F)(F)C(F)(F)CO,outcome,[8],inactive
same,outcome,[1],inactive
same,outcome,[2],inactive
same,AC50,[3],15 µM (active)
same,outcome,[4],inactive
same,outcome,[5],inactive
same,outcome,[6],inactive
same,outcome,[7],inactive
CC(=O)CCC(C)C,outcome,[9],inactive
same,outcome,[10],inactive
O=S(=O)(O)CCC(F)(F)C(F)(F)C(F)(F)C(F)(F)C(F)(F)C(F)(F)C(F)(F)C(F)(F)F,outcome,[1],inactive
same,outcome,[2],inactive
same,outcome,[3],inactive
same,outcome,[4],inactive
same,outcome,[5],inactive
same,outcome,[6],inactive
same,outcome,[7],inactive
